In PubChem BioAssay one finds fluorescence slope change, period change and survival data, which are given here for 38 compounds.

A number with no mark means an inactive call. Records with an inconclusive call do not appear. Activity calls are given as the source filed them. Unless noted, no rule for the calls is given here.

The target of the first experiment is ATP-dependent translocase ABCB1 (Homo sapiens) (UniProt P08183). Kind of experiment: MDR1 (ABCB1) efflux transporter inhibition, cell-based (AID 377; in the data active = fluorescence slope change above about 50%). The settings on record: MDR1-expressing cells, fluorescent substrate accumulation slope; active compounds read high; concentration not given here.
ATP-dependent translocase ABCB1 (Homo sapiens), sequence (P08183 whole entry, looked up): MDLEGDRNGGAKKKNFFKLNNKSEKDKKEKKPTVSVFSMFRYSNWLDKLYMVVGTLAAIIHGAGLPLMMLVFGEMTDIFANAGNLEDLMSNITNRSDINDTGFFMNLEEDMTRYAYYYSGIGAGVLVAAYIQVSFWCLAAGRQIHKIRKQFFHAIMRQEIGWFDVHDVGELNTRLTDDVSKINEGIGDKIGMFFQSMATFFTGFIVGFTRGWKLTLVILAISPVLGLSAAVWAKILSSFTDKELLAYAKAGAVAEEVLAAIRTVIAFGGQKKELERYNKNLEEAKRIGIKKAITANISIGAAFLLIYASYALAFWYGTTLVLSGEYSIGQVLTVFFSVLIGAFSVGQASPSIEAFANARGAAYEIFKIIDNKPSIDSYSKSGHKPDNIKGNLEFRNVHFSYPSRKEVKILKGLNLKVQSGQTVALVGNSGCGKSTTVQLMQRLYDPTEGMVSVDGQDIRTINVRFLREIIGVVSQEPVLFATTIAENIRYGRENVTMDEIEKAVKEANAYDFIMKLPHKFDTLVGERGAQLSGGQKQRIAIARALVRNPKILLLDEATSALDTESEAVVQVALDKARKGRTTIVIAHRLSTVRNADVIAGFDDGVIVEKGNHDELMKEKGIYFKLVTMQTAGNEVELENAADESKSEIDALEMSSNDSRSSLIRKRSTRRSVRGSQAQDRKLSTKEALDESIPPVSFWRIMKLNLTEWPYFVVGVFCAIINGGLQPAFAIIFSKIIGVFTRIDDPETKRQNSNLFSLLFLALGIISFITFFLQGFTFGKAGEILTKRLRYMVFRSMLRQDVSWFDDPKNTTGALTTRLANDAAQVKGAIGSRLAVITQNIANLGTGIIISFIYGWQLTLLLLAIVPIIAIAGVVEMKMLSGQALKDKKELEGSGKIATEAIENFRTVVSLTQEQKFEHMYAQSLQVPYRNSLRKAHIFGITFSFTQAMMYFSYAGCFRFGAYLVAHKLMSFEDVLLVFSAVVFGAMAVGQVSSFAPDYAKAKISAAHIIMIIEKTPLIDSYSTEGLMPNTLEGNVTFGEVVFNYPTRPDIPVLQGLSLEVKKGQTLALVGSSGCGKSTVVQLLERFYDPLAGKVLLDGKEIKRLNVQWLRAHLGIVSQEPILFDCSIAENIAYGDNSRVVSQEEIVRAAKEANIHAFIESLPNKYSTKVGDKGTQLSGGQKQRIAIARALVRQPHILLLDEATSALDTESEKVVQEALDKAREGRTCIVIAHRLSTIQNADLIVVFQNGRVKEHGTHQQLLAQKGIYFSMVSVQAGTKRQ
For the compound `C[C@@H]1C[C@H]2[C@@H]3C[C@H](F)C4=CC(=O)C=C[C@]4(C)[C@@]3(F)[C@@H](O)C[C@]2(C)[C@@]1(O)C(=O)CO`, the fluorescence slope change is 57.3% (active).

As for `Cc1ccc(S(=O)(=O)NC(=O)NN2CC3CCCC3C2)cc1` (stereo not given), the fluorescence slope change is 10.5%.

As for `Nc1ccc(S(=O)(=O)Nc2ccc(Cl)nn2)cc1`, the fluorescence slope change is -13.4%.

Regarding `CCOC(=O)n1ccn(C)c1=S`, the fluorescence slope change is 99.3% (active).

Turning to `CCN(CCCc1ccccc1)CCCc1ccccc1`, the fluorescence slope change was 72.6% (active).

On to `Nc1ncnc2c1ncn2[C@@H]1O[C@H](COP(=O)(O)O)[C@@H](O)[C@H]1O`, for which the fluorescence slope change was 73% (active).

For `Cc1cc2c(C(C)C)c(O)c(O)c(C=O)c2c(O)c1-c1c(C)cc2c(C(C)C)c(O)c(O)c(C=O)c2c1O`, the fluorescence slope change is 93.5% (active).

Regarding `Oc1cc(O)c2c(c1)O[C@H](c1ccc(O)c(O)c1)[C@H](O)C2`, the fluorescence slope change was -0.6%.

As for `CC1(C)O[C@@H]2C[C@H]3[C@@H]4CCC5=CC(=O)CC[C@]5(C)[C@@]4(F)[C@@H](O)C[C@]3(C)[C@]2(C(=O)CCl)O1`, the fluorescence slope change was 26.3%.

For `COc1ccc2nc(S(=O)Cc3ncc(C)c(OC)c3C)[nH]c2c1` (stereo not given), the fluorescence slope change was 50.5% (active).

For `CC1CC(OC(=O)C(O)c2ccccc2)CC(C)(C)N1C` (stereo not given), the fluorescence slope change is 23.1%.

As for `CC[C@]12CCCN3CCc4c(n(c5ccccc45)[C@@](O)(C(=O)OC)C1)[C@@H]32`, the fluorescence slope change is 8.1%.

Regarding `CC(=O)OCC(=O)[C@@]1(O)[C@H](C)C[C@H]2[C@@H]3CCC4=CC(=O)C=C[C@]4(C)[C@@]3(F)[C@@H](O)C[C@@]21C`, the fluorescence slope change is 109% (active).

On to `CN1CCCCC1CCN1c2ccccc2Sc2ccc(S(C)=O)cc21` (stereo not given), for which the fluorescence slope change was 54.4% (active).

Regarding `CCOC(=O)OC(C)OC(=O)[C@@H]1N2C(=O)[C@@H](NC(=O)[C@H](N)c3ccccc3)[C@H]2SC1(C)C` (stereo not given in full), the fluorescence slope change is 97.9% (active).

With `COc1cc(OC)c(C(=O)CCCN2CCCC2)c(OC)c1`, the fluorescence slope change was 82.5% (active).

As for `CCc1oc2ccccc2c1C(=O)c1cc(Br)c(O)c(Br)c1`, the fluorescence slope change was 56.7% (active).

Take `CN1CCN(C(c2ccccc2)c2ccccc2)CC1`: the fluorescence slope change is 59.4% (active).

In the case of `COc1cc2c3cc1Oc1cc(ccc1O)C[C@@H]1c4c(cc(OC)c(O)c4Oc4ccc(cc4)C[C@@H]3N(C)CC2)CC[N+]1(C)C`, the fluorescence slope change is 8.4%.

In the case of `CC(=O)[C@@]1(O)CC[C@H]2[C@@H]3C[C@H](C)C4=CC(=O)C=C[C@]4(C)[C@@]3(F)[C@@H](O)C[C@@]21C`, the fluorescence slope change is 10.7%.

Tested on in another experiment: not listed separately
Nature of the experiment: circadian clock period modulators, cell-based, LOPAC library, luminescence reporter (AID 2774).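 Also: values are relative to mean of DMSO wells on each plate.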 The settings on record: circadian reporter cells, at 7 µM, actives lie on both sides.
For `COc1ccc(C2CNC(=O)C2)cc1OC1CCCC1` (stereo not given), the period change is -0.065 h.

Take `Nc1nc2c(ncn2COC(CO)CO)c(=O)[nH]1`: the period change was -0.27 h.

Take `CCCCNc1c(C(=O)OCC)c(C)nc2c1cnn2CC`: the period change is 0.105 h.

`CCCCCN(CCCCC)C(=O)C(CCC(=O)O)NC(=O)c1ccc(Cl)c(Cl)c1` (stereo not given): the period change is 0.13 h.

Consider `Cc1[nH]c(=O)c(C#N)cc1-c1ccncc1`, for which the period change was -0.005 h.

Consider `O=C(CCNNC(=O)c1ccncc1)NCc1ccccc1`, for which the period change was -0.045 h.

Regarding `COc1cc2nc(N3CCN(C(=O)C4CCCO4)CC3)nc(N)c2cc1OC` (stereo not given), the period change is 0.02 h.

Turning to `C[n+]1cc2c3c(ccc2c2ccc4cc5c(cc4c21)OCO5)OCO3`, the period change is -0.18 h.

Take `COc1ccccc1N1CCN(CC(O)COc2cccc3ccccc23)CC1` (stereo not given): the period change is 0.04 h.

Regarding `c1cnc(N2CCN(Cc3ccc4c(c3)OCO4)CC2)nc1`, the period change was -0.05 h.

With `CNC1(C)C2CCC(C2)C1(C)C` (stereo not given), the period change is 0.19 h.

Regarding `Cc1nc2n(c(=O)c1CCN1CCC(c3noc4cc(F)ccc34)CC1)CCCC2`, the period change is 0.015 h.

Regarding `NC(N)=Nc1nc(CSCC/C(N)=N/S(N)(=O)=O)cs1`, the period change was -0.03 h.

For `Nc1ccn([C@H]2CC[C@@H](CO)O2)c(=O)n1`, the period change was -0.095 h.

Tested on in a further experiment: not listed separately
Nature of the experiment: hESC survival regulators, cell-based (AID 493140).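 Also: cells exposed to compounds for four days before counting.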 The settings on record: human embryonic stem cell survival screen; active compounds read high.
For `C[C@@H]1C[C@H]2[C@@H]3C[C@H](F)C4=CC(=O)C=C[C@]4(C)[C@@]3(F)[C@@H](O)C[C@]2(C)[C@@]1(O)C(=O)CO`, the survival was 2.17.

With `COc1ccc(C2CNC(=O)C2)cc1OC1CCCC1` (stereo not given), the survival was 3.92.

On to `Nc1nc2c(ncn2COC(CO)CO)c(=O)[nH]1`, for which the survival was 3.83.

Turning to `CCCCNc1c(C(=O)OCC)c(C)nc2c1cnn2CC`, the survival was 17.3.

Turning to `CCCCCN(CCCCC)C(=O)C(CCC(=O)O)NC(=O)c1ccc(Cl)c(Cl)c1` (stereo not given), the survival is 1.92.

As for `Cc1[nH]c(=O)c(C#N)cc1-c1ccncc1`, the survival is 9.17.

Turning to `Cc1ccc(S(=O)(=O)NC(=O)NN2CC3CCCC3C2)cc1` (stereo not given), the survival is 5.67.

As to `O=C(CCNNC(=O)c1ccncc1)NCc1ccccc1`, the survival is 17.5.

`CCN1CCN(C(=O)N[C@@H](C(=O)N[C@@H]2C(=O)N3C(C(=O)O)=C(CSc4nnnn4C)CS[C@H]23)c2ccc(O)cc2)C(=O)C1=O`: the survival was 9.17.

In the case of `Nc1ccc(S(=O)(=O)Nc2ccc(Cl)nn2)cc1`, the survival is 5.17.

Take `COc1cc2nc(N3CCN(C(=O)C4CCCO4)CC3)nc(N)c2cc1OC` (stereo not given): the survival was 3.75.

Take `CCOC(=O)n1ccn(C)c1=S`: the survival was 11.8.

In the case of `C[n+]1cc2c3c(ccc2c2ccc4cc5c(cc4c21)OCO5)OCO3`, the survival was 1.33.

Take `CCN(CCCc1ccccc1)CCCc1ccccc1`: the survival is 6.17.

`Nc1ncnc2c1ncn2[C@@H]1O[C@H](COP(=O)(O)O)[C@@H](O)[C@H]1O`: the survival is 7.33.

For `Nc1[nH]c(=O)ncc1F`, the survival was 2.42.

On to `Cc1cc2c(C(C)C)c(O)c(O)c(C=O)c2c(O)c1-c1c(C)cc2c(C(C)C)c(O)c(O)c(C=O)c2c1O`, for which the survival is 5.5.

On to `COc1ccccc1N1CCN(CC(O)COc2cccc3ccccc23)CC1` (stereo not given), for which the survival is 8.25.

As to `c1cnc(N2CCN(Cc3ccc4c(c3)OCO4)CC2)nc1`, the survival is 3.67.

Take `CC1(C)O[C@@H]2C[C@H]3[C@@H]4CCC5=CC(=O)CC[C@]5(C)[C@@]4(F)[C@@H](O)C[C@]3(C)[C@]2(C(=O)CCl)O1`: the survival is 5.5.

In the case of `COc1cc(C)nc(-n2nc(C)cc2OC)n1`, the survival is 33.2.

For the compound `CNC1(C)C2CCC(C2)C1(C)C` (stereo not given), the survival was 42.

For `COc1ccc2nc(S(=O)Cc3ncc(C)c(OC)c3C)[nH]c2c1` (stereo not given), the survival is 10.2.

`COc1ccc(C(=O)c2ccccc2O)c(O)c1`: the survival was 1.42.

As to `CC1CC(OC(=O)C(O)c2ccccc2)CC(C)(C)N1C` (stereo not given), the survival was 2.33.

Take `CC[C@]12CCCN3CCc4c(n(c5ccccc45)[C@@](O)(C(=O)OC)C1)[C@@H]32`: the survival was 10.1.

`Cc1nc2n(c(=O)c1CCN1CCC(c3noc4cc(F)ccc34)CC1)CCCC2`: the survival is 5.

Regarding `NC(N)=Nc1nc(CSCC/C(N)=N/S(N)(=O)=O)cs1`, the survival is 16.5.

For the compound `CC(=O)OCC(=O)[C@@]1(O)[C@H](C)C[C@H]2[C@@H]3CCC4=CC(=O)C=C[C@]4(C)[C@@]3(F)[C@@H](O)C[C@@]21C`, the survival is 16.5.

Take `CN1CCCCC1CCN1c2ccccc2Sc2ccc(S(C)=O)cc21` (stereo not given): the survival was 3.42.

Turning to `Nc1ccn([C@H]2CC[C@@H](CO)O2)c(=O)n1`, the survival is 9.

`CCOC(=O)OC(C)OC(=O)[C@@H]1N2C(=O)[C@@H](NC(=O)[C@H](N)c3ccccc3)[C@H]2SC1(C)C` (stereo not given in full): the survival is 16.9.

As to `COc1cc(OC)c(C(=O)CCCN2CCCC2)c(OC)c1`, the survival is 9.58.

On to `CCc1oc2ccccc2c1C(=O)c1cc(Br)c(O)c(Br)c1`, for which the survival is 13.1.

As to `CN1CCN(C(c2ccccc2)c2ccccc2)CC1`, the survival was 4.58.

For `CC(=O)[C@@]1(O)CC[C@H]2[C@@H]3C[C@H](C)C4=CC(=O)C=C[C@]4(C)[C@@]3(F)[C@@H](O)C[C@@]21C`, the survival was 6.17.
